Drawing on the supplement of paper PMC8540655, this text covers larval motility for 40 compounds.

A number with no mark means an inactive call.

The first test relates to Aedes aegypti larvae. The experiment in a line: larval motility relative to same well at 0 h (fraction); higher = more motile (less active compound), active = 0.4 or less. The conditions noted are these: 10 µM; 2 h. Put shortly: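 Each 96-well plate held about 10 Aedes aegypti larvae per well in 100 µL, along with solvent and larvicide control wells. Compounds were present at 10 µM with 1% v/v DMSO, and INVAPP recorded 200-frame movies at 100 ms intervals at 0, 2 and 24 h. Relative motility divides each well's score by its baseline score from the first recording, with the median taken across independent larval batches, of which there were three.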
Consider `Cc1c(OCC(F)(F)F)ccnc1CS(=O)c1nc2ccccc2[nH]1` (stereo not given), for which the larval motility was 1.17.
Still for that read-out and setting: to `CCC(C)(C)c1ccc(CC(C)CN2C[C@@H](C)O[C@@H](C)C2)cc1` (stereo not given in full) belongs 0.895; to `C[C@H](Cn1cnc2c(N)ncnc21)OCP(=O)(O)O`, 1.31.
The same measure, in the same setting: in the case of `C=CCc1cc(Cc2cnc(N)nc2N)cc(OC)c1O` it was 1.05; in that of `CCCCCc1ccc(C(=O)NCCn2cc(CCCCCc3cnc(N)[nH]3)nn2)cc1`, 0.643.
As to `CC1(C)Cc2c(C#N)c(SCCc3ccccc3)nc(N3CCOCC3)c2CO1`, the larval motility is 0.485.
On to `Cc1[nH]c2ccccc2c1CC(=O)N[C@@H](Cc1ccccc1)C(=O)N(C)c1ccccc1`, for which the larval motility was 0.963.
The same measure, in the same setting: to `CCc1ccccc1OCCN1CCCCCC1` belongs 1.18; to `O=C(Nc1[nH]c(=O)ncc1F)c1ccccc1`, 0.527.
Same read-out and setting: in the case of `Nc1cnn(C2OC(CO)C(O)C2O)c(=O)n1` (stereo not given) it was 1.16; in that of `Cc1nc(Nc2ccc(F)cc2)nc(N2CCc3ccccc3C2C)c1C` (stereo not given), 0.774; in that of `Nc1nc(O)c2ncn(COCCO)c2n1`, 0.732.
Still for that read-out and setting: in the case of `Cc1c[nH]c(=O)nc1NCc1ccccc1` it was 1.16; in that of `c1ccc(Cn2c(-c3ccccn3)nc3ccccc32)cc1`, 1.19; in that of `CC[N+]1(C/C2=C/CCCCCC2)CCC(NC(=O)C2c3cc(Cl)ccc3Oc3ccc(Cl)cc32)CC1` (stereo not given), 1.22.
Consider `CCOC(=O)/C=C/[C@H](C[C@@H]1CCNC1=O)NC(=O)[C@@H](CC(=O)[C@@H](NC(=O)c1cc(C)on1)C(C)C)Cc1ccc(F)cc1`, for which the larval motility was 1.26.
As for `Cc1oncc1C(=O)Nc1ccc(C(F)(F)F)cc1`, the larval motility was 0.743.
On the same count and under the same terms, in the case of `Cc1ncc([N+](=O)[O-])n1CC(C)O` (stereo not given) it was 1.43.
On the same count and under the same terms, in the case of `CC(N)C(=O)NC(CCCCN)C(=O)NC(CCCNC(=N)N)C(=O)NC(Cc1c[nH]cn1)C(=O)NC(Cc1c[nH]cn1)C(=O)NCC(=O)NC(Cc1ccc(O)cc1)C(=O)NC(CCCCN)C(=O)NC(CCCNC(=N)N)C(=O)NC(CCCCN)C(=O)NC(Cc1ccccc1)C(=O)NC(Cc1c[nH]cn1)C(N)=O` (stereo not given) it was 0.858; in that of `NC(=O)c1[nH]c2ccc(S(N)(=O)=O)cc2c1-c1ccccc1`, 0.832.
On the same count and under the same terms, in the case of `CN(C(=O)C1(c2ccc(Cl)cc2)CCC1)c1ccccc1` it was 1.1; in that of `CN(Cc1ccc(C(C)(C)C)cc1)Cc1cccc2ccccc12`, 0.508; in that of `Cc1cc(-c2ccccc2)c(C(=O)C(=O)Nc2ccc(N3CCN(c4ncc(F)cn4)CC3)cc2)n1C`, 0.636.
With `Nc1nc(-c2ccccc2)nc2[nH]nc(Nc3ccc(C(F)(F)F)cc3)c12`, the larval motility was 0.791.
On the same count and under the same terms, to `CC[C@@H]1C(=O)OC[C@@H]1Cc1cncn1C` belongs 1.22; to `COc1cc2c(O)c3c(c(-c4ccc5c(c4)OCO5)c2cc1OC)C(=O)OC3`, 0.887.
For the compound `CN1CCN(c2ccc3[nH]c(-c4ccc5[nH]c(-c6ccc(O)cc6)nc5c4)nc3c2)CC1`, the larval motility was 0.732.
As to `O=C(NCc1cccc2ccccc12)c1cccs1`, the larval motility is 0.689.
As to `Clc1cc2nc(C3CCNCC3)n(Cc3ccc(CNCCc4cnc[nH]4)cc3)c2cc1Cl`, the larval motility was 0.575.
On the same count and under the same terms, to `CC(=O)Oc1ccccc1C(=O)Nc1ncc([N+](=O)[O-])s1` belongs 1.58; to `Cc1ccccc1NC(=O)Nc1cccc([N+](=O)[O-])c1`, 1.19; to `Cc1ccc(NC(=O)c2cc(Cl)ccc2O)cc1`, 0.656.
Take `NC(=O)c1ccc(I)c([N+](=O)[O-])c1`: the larval motility was 0.749.
Still for that read-out and setting: in the case of `NC[C@H]1OB(O)c2c(OCCCO)cccc21` it was 1.28.
Same read-out and setting: to `O=C(Nc1nnc(-c2ccc(Cl)cc2)o1)c1ccc(F)cc1` belongs 1.18; to `CC(C)(C)c1cccc(-c2nc3cc(C(=N)N)ccc3[nH]2)c1O`, 1.04; to `COC1CC2CCC(C)C(O)(O2)C(=O)C(=O)N2CCCCC2C(=O)OC(C(C)CC2CCC(OCCO)C(OC)C2)CC(=O)C(C)/C=C(\C)C(O)C(OC)C(=O)C(C)CC(C)/C=C/C=C/C=C/1C` (stereo not given), 0.921.
On the same count and under the same terms, in the case of `CCCC1(C2CC2)c2cc(Cl)ccc2NC(=O)N1C` (stereo not given) it was 0.846; in that of `CCc1nc2ccccn2c1C(=O)NCc1ccccc1`, 1.39; in that of `C[C@H](c1cccc2ccccc12)N(C)Cc1ccccc1`, 1.02.

Staying with this test, now noted: 10 µM; 24 h.
On to `Cc1c(OCC(F)(F)F)ccnc1CS(=O)c1nc2ccccc2[nH]1` (stereo not given), for which the larval motility is 1.38.
The same measure, in the same setting: to `CCC(C)(C)c1ccc(CC(C)CN2C[C@@H](C)O[C@@H](C)C2)cc1` (stereo not given in full) belongs 0.765; to `C[C@H](Cn1cnc2c(N)ncnc21)OCP(=O)(O)O`, 1.07; to `C=CCc1cc(Cc2cnc(N)nc2N)cc(OC)c1O`, 1.18.
Consider `CCCCCc1ccc(C(=O)NCCn2cc(CCCCCc3cnc(N)[nH]3)nn2)cc1`, for which the larval motility is 0.914.
Consider `CC1(C)Cc2c(C#N)c(SCCc3ccccc3)nc(N3CCOCC3)c2CO1`, for which the larval motility is 1.28.
The same measure, in the same setting: in the case of `Cc1[nH]c2ccccc2c1CC(=O)N[C@@H](Cc1ccccc1)C(=O)N(C)c1ccccc1` it was 1.03; in that of `CCc1ccccc1OCCN1CCCCCC1`, 1.21.
On the same count and under the same terms, to `O=C(Nc1[nH]c(=O)ncc1F)c1ccccc1` belongs 0.773; to `Nc1cnn(C2OC(CO)C(O)C2O)c(=O)n1` (stereo not given), 1.33; to `Cc1nc(Nc2ccc(F)cc2)nc(N2CCc3ccccc3C2C)c1C` (stereo not given), 0.644.
The same measure, in the same setting: to `Nc1nc(O)c2ncn(COCCO)c2n1` belongs 0.823; to `Cc1c[nH]c(=O)nc1NCc1ccccc1`, 0.91.
For the compound `c1ccc(Cn2c(-c3ccccn3)nc3ccccc32)cc1`, the larval motility is 1.02.
On the same count and under the same terms, in the case of `CC[N+]1(C/C2=C/CCCCCC2)CCC(NC(=O)C2c3cc(Cl)ccc3Oc3ccc(Cl)cc32)CC1` (stereo not given) it was 0.723; in that of `CCOC(=O)/C=C/[C@H](C[C@@H]1CCNC1=O)NC(=O)[C@@H](CC(=O)[C@@H](NC(=O)c1cc(C)on1)C(C)C)Cc1ccc(F)cc1`, 1.09; in that of `Cc1oncc1C(=O)Nc1ccc(C(F)(F)F)cc1`, 0.744.
Take `Cc1ncc([N+](=O)[O-])n1CC(C)O` (stereo not given): the larval motility is 1.55.
The same measure, in the same setting: in the case of `CC(N)C(=O)NC(CCCCN)C(=O)NC(CCCNC(=N)N)C(=O)NC(Cc1c[nH]cn1)C(=O)NC(Cc1c[nH]cn1)C(=O)NCC(=O)NC(Cc1ccc(O)cc1)C(=O)NC(CCCCN)C(=O)NC(CCCNC(=N)N)C(=O)NC(CCCCN)C(=O)NC(Cc1ccccc1)C(=O)NC(Cc1c[nH]cn1)C(N)=O` (stereo not given) it was 1.19.
Still for that read-out and setting: to `NC(=O)c1[nH]c2ccc(S(N)(=O)=O)cc2c1-c1ccccc1` belongs 1.05.
In the case of `CN(C(=O)C1(c2ccc(Cl)cc2)CCC1)c1ccccc1`, the larval motility was 1.21.
Regarding `CN(Cc1ccc(C(C)(C)C)cc1)Cc1cccc2ccccc12`, the larval motility is 0.64.
As for `Cc1cc(-c2ccccc2)c(C(=O)C(=O)Nc2ccc(N3CCN(c4ncc(F)cn4)CC3)cc2)n1C`, the larval motility was 0.529.
For `Nc1nc(-c2ccccc2)nc2[nH]nc(Nc3ccc(C(F)(F)F)cc3)c12`, the larval motility is 0.591.
The same measure, in the same setting: in the case of `CC[C@@H]1C(=O)OC[C@@H]1Cc1cncn1C` it was 0.972; in that of `COc1cc2c(O)c3c(c(-c4ccc5c(c4)OCO5)c2cc1OC)C(=O)OC3`, 0.868.
The same measure, in the same setting: in the case of `CN1CCN(c2ccc3[nH]c(-c4ccc5[nH]c(-c6ccc(O)cc6)nc5c4)nc3c2)CC1` it was 1.11; in that of `O=C(NCc1cccc2ccccc12)c1cccs1`, 0.669.
The same measure, in the same setting: to `Clc1cc2nc(C3CCNCC3)n(Cc3ccc(CNCCc4cnc[nH]4)cc3)c2cc1Cl` belongs 0.981.
Regarding `CC(=O)Oc1ccccc1C(=O)Nc1ncc([N+](=O)[O-])s1`, the larval motility was 0.824.
The same measure, in the same setting: in the case of `Cc1ccccc1NC(=O)Nc1cccc([N+](=O)[O-])c1` it was 1.34.
The same measure, in the same setting: in the case of `Cc1ccc(NC(=O)c2cc(Cl)ccc2O)cc1` it was 0.616; in that of `NC(=O)c1ccc(I)c([N+](=O)[O-])c1`, 0.429.
The same measure, in the same setting: in the case of `NC[C@H]1OB(O)c2c(OCCCO)cccc21` it was 1.61.
As to `O=C(Nc1nnc(-c2ccc(Cl)cc2)o1)c1ccc(F)cc1`, the larval motility is 0.816.
Same read-out and setting: to `CC(C)(C)c1cccc(-c2nc3cc(C(=N)N)ccc3[nH]2)c1O` belongs 0.466.
On to `COC1CC2CCC(C)C(O)(O2)C(=O)C(=O)N2CCCCC2C(=O)OC(C(C)CC2CCC(OCCO)C(OC)C2)CC(=O)C(C)/C=C(\C)C(O)C(OC)C(=O)C(C)CC(C)/C=C/C=C/C=C/1C` (stereo not given), for which the larval motility was 1.02.
With `CCCC1(C2CC2)c2cc(Cl)ccc2NC(=O)N1C` (stereo not given), the larval motility was 0.863.
On the same count and under the same terms, in the case of `CCc1nc2ccccn2c1C(=O)NCc1ccccc1` it was 0.997; in that of `C[C@H](c1cccc2ccccc12)N(C)Cc1ccccc1`, 1.26.
